Among all 330,000 compounds or so, about 1,100 (0.33%) were called active.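 How the source made its calls: active means inhibition above about 40% at 20 µM (limit read from the data); inactive means the rest.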 Many of the other results were omitted from the sample, so actives are more common in it than they were.

Usually inhibition stands for the change of the read-out against control, counted positive when it falls.

Sequence of Apelin receptor (Homo sapiens) (P35414 whole entry, looked up): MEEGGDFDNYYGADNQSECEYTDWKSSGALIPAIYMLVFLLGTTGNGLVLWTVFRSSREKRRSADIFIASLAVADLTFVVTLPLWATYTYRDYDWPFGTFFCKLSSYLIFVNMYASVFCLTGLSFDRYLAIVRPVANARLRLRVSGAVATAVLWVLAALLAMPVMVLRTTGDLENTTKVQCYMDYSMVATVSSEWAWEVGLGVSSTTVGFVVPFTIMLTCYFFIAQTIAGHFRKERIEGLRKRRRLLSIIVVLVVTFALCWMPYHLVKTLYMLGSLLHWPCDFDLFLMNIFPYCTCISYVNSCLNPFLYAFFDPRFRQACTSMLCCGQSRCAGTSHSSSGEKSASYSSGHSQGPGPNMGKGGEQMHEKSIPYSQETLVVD

The test concerns the target Apelin receptor (Homo sapiens) (UniProt P35414). The test is described as follows: blockade of apelin-induced APJ beta-arrestin recruitment – CHO-K1 cells, beta-arrestin complementation, luminescence, primary screen (AID 2521).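 Further: cells challenged with 10 nM apelin-13 agonist together with compound; plate controls were apelin-13 plus DMSO wells for no effect and DMSO wells lacking apelin-13 for full effect.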 To be noted: at 20 µM, hits give high values. On the technique in general: Arrestin recruitment assays detect the binding of arrestin to an activated receptor.
Take `COc1cc(NS(=O)(=O)c2ccc3ccccc3c2)c2ncccc2c1`: the inhibition was 65.3% (active). With `CN(C)CCOc1cccc(Br)c1` the figure was 7.12% (inactive); with `CC1=C(C(=O)Nc2cc(C)ccn2)C(c2cnn(C)c2)C2=C(CC(c3ccccc3)CC2=O)N1` (stereo unspecified), -2.45% (inactive). In the case of `O=C1Nc2ccc(Br)cc2/C1=N/N=C/C1=C(N2CCOCC2)C(=C\c2ccccc2)/CC1`, the inhibition is 46.4% (active). With `Cc1ccc(S(=O)(=O)N(Cc2ccc(Cl)cc2)c2ccccc2C(=O)NCc2cccnc2)cc1` the figure was -7.26% (inactive). The value for `CC1CCCCN1C(=O)CCS(=O)(=O)Cc1ccccc1` (stereo unspecified) was 11.3% (inactive); that for `COc1ccccc1NC(=O)c1c(Br)cnn1C` was -0.0339% (inactive).

On to `CN(C)S(=O)(=O)c1cccc(NC(=S)NCc2ccc3c(c2)OCO3)c1`, for which the inhibition was 3.11% (inactive). With `O=c1ccc2c(-c3ccccc3S(=O)(=O)O)c3ccc(O)c(O)c3oc-2c1O` the figure was 49.3% (active); with `Cc1cccc(N2CCN(S(=O)(=O)c3ccc4[nH]c(=O)c(=O)[nH]c4c3)CC2C)c1` (stereo unspecified), 0.293% (inactive); with `CC(OC(=O)CN1C(=O)c2ccccc2C1=O)C(=O)c1ccccc1` (stereo unspecified), 23% (inactive). Take `Cc1ccc(C)c2[nH]c(=O)c(CN(Cc3cccnc3)C(=S)NCc3ccco3)cc12`: the inhibition is 5.44% (inactive). With `Cc1c(NC(=O)CSc2cccc3cccnc23)c(=O)n(-c2ccccc2)n1C` the figure was 21.8% (inactive); with `Cc1ccc(C(=O)OC(C)CN2CCOCC2)cc1` (stereo unspecified), -14.4% (inactive). The value for `Cc1ccc(CC(=O)Nc2cccc(C#N)c2)cc1` was 7.58% (inactive); that for `COc1cc(/C=N\NC(=O)CNC(=O)c2cccc([N+](=O)[O-])c2)ccc1O` was 53.6% (active). In the case of `C=CCn1c(N)c(C(=O)OCC(C)C)c2nc3ccccc3nc21`, the inhibition is 74.2% (active). The value for `CCC(=O)c1ccc(OC(=O)/C=C/c2cc(OC)c(OC)c(OC)c2)cc1` was 20.9% (inactive); that for `COC(=O)Cc1ccc(OC(=O)C2CCN(S(=O)(=O)c3ccc(OC)c(OC)c3)CC2)cc1` was 11.3% (inactive). In the case of `CCCCCCNC(=O)CSc1nccn1Cc1ccccc1`, the inhibition was 15.6% (inactive). With `Cn1cccc1C(=O)OCC(=O)c1ccc(Br)s1` the figure was 6.14% (inactive); with `CCOC(=O)CCNC(=O)N1CCCC(C(=O)c2ccccc2SC)C1` (stereo unspecified), -13.5% (inactive); with `Cc1cccc(N2CCC(NCc3c(C(=O)N4CCCCC4)nc4c(C)cccn34)CC2)c1`, -3.54% (inactive). Consider `CCOC(=O)c1c(/N=C/C2C(=O)CC(C)(C)CC2=O)sc(C)c1C`, for which the inhibition was 3.91% (inactive). The value for `Cc1cccc(NC(=S)Nc2ccc(Cl)c(Cl)c2)c1` was 9.23% (inactive); that for `Cc1cccc(NC(=O)c2sc3nc(N4CCOCC4)c4c(c3c2N)CCCC4)c1` was 0.268% (inactive).

The values above are taken from PubChem BioAssay AID2521 (Sanford-Burnham Center for Chemical Genomics, 2010).
